Assay [1] concerns HIV-1 nucleocapsid protein NCp7 (binding to TG oligonucleotide). Nature of the assay: HIV Nucleocapsid (AID 346; call rule not given here;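 note: potency is the fitted concentration of half-maximal effect; potency is for inhibitors that block NC binding and lower polarization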). Particulars: HIV-1 NC / fluorescein-TGTGTGTG probe, fluorescence polarization. A digest of the protocol:
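Inhibition of nucleocapsid binding to single-stranded 5'-TGTGTGTG probe (10 nM) was measured by fluorescence polarization after 1 hr at room temperature with 100 nM protein under high-salt, zinc-containing, reducing conditions.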
(In fluorescence polarisation assays a small probe gives low polarisation when free and higher when bound to something large.)

The target in assay [2] is Lysosomal acid glucosylceramidase (Homo sapiens) (UniProt P04062). Description: Glucocerebrosidase-p2 (AID 348; in the data active = potency below about 10 µM; note: potency is the fitted concentration of half-maximal effect). Particulars: purified GBA, blue fluorogenic substrate, 40 min. A digest of the protocol:
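Normal human glucocerebrosidase (0.2 nM) with blue fluorogenic substrate (80 uM final) in citrate/phosphate pH 5.9 with 10mM sodium taurocholate, 0.01% tween-20; 40 min RT, NaOH/glycine stop; fluorescence Ex 365/Em 440; AC50 from a titration from 0.6 nM upwards.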

A short description of assay [3]: AP1 Signaling Pathway (AID 357). Note: % is set by controls: 0 for no effect and ±100 for the full control effect. The essentials:
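ME-180 cells with beta-lactamase reporter under AP-1 response element, stimulated with EC50 EGF; compounds tested in titration series, 5 h at 37 °C. CCF4 substrate added 2.5 h at room temperature; 460/530 nm emission ratio gave %activity and AC50.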

Assay [4] addresses Cytochrome P450 1A2 (Homo sapiens) (UniProt P05177). Nature of the assay: p450-cyp1a2 (AID 410; calls by dose curve; note: potency is the fitted concentration of half-maximal effect;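 for activity change, negative = inhibition: -100% = full effect of reference inhibitor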). The essentials:
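Luminescent demethylation readout: Luciferin-ME (100uM, equal to Km) turned over by 20nM CYP1A2 for 60 min at room temperature after NADPH regeneration addition, following 10 min compound preincubation. Normalization used 57 uM furafylline as full inhibition.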

Assay [5] can be described thus: Stat Signaling Pathway (AID 446).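 Note: ME-180 cervical cancer cells given 40 pM IL-6 alongside compound; SIE-controlled beta-lactamase reporter measured as 460/530 nm FRET emission ratio; % is set by controls: 0 for no effect and ±100 for the full control effect.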 A digest of the protocol: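 FRET read-out (405 nm excitation, 460/530 nm emission) of a beta-lactamase reporter under a STAT-inducible element in ME-180 cervical carcinoma cells. Cells with compound receive 40 pM IL-6 for 5 h. Values are normalised to AC90 stimulation and AC90 JAK-inhibitor controls.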
Assay [6] addresses Glucocorticoid receptor (Homo sapiens) (UniProt P04150). Nature of the assay: GR-EFC Redistribution (AID 451; calls by dose curve; note: potency is the fitted concentration of half-maximal effect). The following applies: CHO-K1 GR-EFC translocation, beta-gal luminescence, 2 h. The essentials:
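CHO-K1 cells expressing nuclear EA and GR-ED fragments of b-gal; compounds titrated up to 46 uM final, 2 h at 37 C. GR nuclear translocation read as complemented b-gal luminescence after 1 h RT detection.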

Assay [7] deals with Mitogen-activated protein kinase 10 (Mus musculus) (UniProt Q61831). Description: JNK3 AlphaScreen Assay (AID 530).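 Note: kinase came from lysate of stimulated human HepG2 cells; signal reports phosphorylation of biotinylated GST-cJun 1-79 at Ser73 with 10 µM ATP; % is set by controls: 0 for no effect and ±100 for the full control effect.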 A digest of the protocol: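 Activity was read by AlphaScreen after JNK3-containing HepG2 lysate (cytokine pre-activated) phosphorylated biotinylated GST-cJun with 10 uM ATP at room temperature. Phospho-Ser73 cJun antibody with Protein-A acceptor beads provided detection.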
(Bead proximity is the source of the signal in Alpha formats.)

Assay [8] deals with 3',5'-cyclic-AMP phosphodiesterase 4B (Homo sapiens) (UniProt Q07343). Description: qHTS Assay for Inhibitors of PDE-IV (AID 607; active = well fitted activation curve with a large enough effect in the main read-out, with a control signal flat, not every such curve was filed as active; note: % of control where 0% means no effect). The essentials:
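Cell-based read-out of cAMP via a modified cyclic nucleotide-gated channel and membrane potential dye (535/590 nm) in HEK293 cells expressing PDE4 endogenously. Compounds tested up to 22.9 uM final; 100 uM RO 20-1724 reference.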
(Quantitative high-throughput screening tests each substance at several concentrations.)

Assay [9] is described as follows: qHTS Assay for Lipid Storage Modulators (AID 1519; calls by dose curve). The following applies: Drosophila S3 cells, BODIPY lipid droplet/cell ratio, laser cytometry, cells loaded with oleic acid; for activity change, negative = inhibition: at 57.5 µM (top of the series). The essentials: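 Cells seeded at 5,000 per well were treated with compounds over a concentration series and loaded with oleic acid (400 uM, as added). Lipid droplet fluorescence (488 nm excitation, 500-530 nm channel) was read by laser-scanning cytometry and normalized to 20 uM Triacsin C.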

The nature of assay [10]: Primary qHTS for small molecule stabilizers of the endoplasmic reticulum resident proteome: Secreted ER Calcium Modulated Protein (SERCaMP) assay (AID 1508630; active = well fitted curve in the direction sought with a large enough effect; an effect the other way counts as inactive or inconclusive; note: % is set by controls: 0 for no effect and ±100 for the full control effect). A digest of the protocol:
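The SH-SY5Y reporter protocol was run at 3 concentrations up to 38.3 uM (primary) or 11 concentrations (follow-up): 16 h compound, 100 nM thapsigargin for 4 h, then extracellular luciferase luminescence.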

A short description of assay [11]: NFAT Signaling Pathway (AID 444). The following applies: Jurkat NFAT-bla M1, carbachol, beta-lactamase ratio, 5 h; at 7.69 µM (top of the series). The essentials:
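Jurkat cells with NFAT-driven β-lactamase reporter and co-expressed M1 receptor, stimulated with carbachol (final 1 uM, ~EC50), compound titration, 5 h at 37 °C. CCF4 loaded 1 h at RT; 460/530 nm ratio gave %activity and AC50.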

Assay [12] addresses Cytochrome P450 3A4 (Homo sapiens) (UniProt P08684). Description: qHTS Assay for Activators of Cytochrome P450 3A4 (AID 885; active = well fitted curve in the direction sought with a large enough effect; an effect the other way counts as inactive or inconclusive; note: nearly all actives have a fitted effect of over 65% in size; note: potency is the fitted concentration of half-maximal effect). The essentials: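 Luminescent readout of luciferin formed from 25 uM Luciferin-PPXE (KM level) by 20 nM CYP3A4 in 200 mM KPO4, with 60 min NADPH-driven reaction at room temperature after 10 min compound exposure. Ketoconazole (57 uM) defined 100% inhibition.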

Assay [13] addresses Ubiquitin carboxyl-terminal hydrolase 1 (Homo sapiens) (UniProt O94782). Description: Inhibitors of USP1/UAF1: Pilot qHTS (AID 504865; active = well fitted curve in the direction sought with a large enough effect; an effect the other way counts as inactive or inconclusive;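 note: rhodamine fluorescence freed from ubiquitin-rhodamine substrate followed over time; top concentration of the series differs between compounds; % is set by controls: 0 for no effect and ±100 for the full control effect; nearly all actives have a fitted effect of over 35% in size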). A digest of the protocol: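 Enzyme-free wells gave the negative control, while test wells held 1nM USP1/UAF1 preincubated with compound for 15 min at room temperature. Ub-Rho at 150nM final started the reaction, and fluorescence at 480/540 nm was recorded kinetically.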

Assay [14] deals with Cytochrome P450 3A4 (Homo sapiens) (UniProt P08684). Description: qHTS Assay for Inhibitors and Substrates of Cytochrome P450 3A4 (AID 884; active = well fitted curve in the direction sought with a large enough effect; an effect the other way counts as inactive or inconclusive; note: % is set by controls: 0 for no effect and ±100 for the full control effect; nearly all actives have a fitted effect of over 50% in size). A digest of the protocol:
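Luminescent readout of luciferin produced by CYP3A4 (20 nM) dealkylation of Luciferin-PPXE, 25 uM (its KM). NADPH-driven reaction ran 60 min at RT after 10 min compound preincubation; data scaled to 57 uM ketoconazole as 100% inhibition.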

Assay [15] is described as follows: qHTS Assay for Identification of Small Molecule Agonists for Hypoxia Response Element Signaling Pathway (AID 914; active = well fitted activation curve with a large enough effect in the signal ratio, with a control signal flat, not every such curve was filed as active; the % refers to the signal ratio; note: % of control where 0% means no effect). The following applies: ME-180 (cervical carcinoma) HRE-bla reporter, beta-lactamase ratio, CoCl2, 17 h; activation: stronger effect = higher value. The essentials: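 Reporter activity (beta-lactamase, CCF4 460nm/530nm ratio) in HRE-bla ME-180 cells is recorded after 17 h compound exposure with EC50 CoCl2 at 37 degrees Celsius. AC50 values come from titration data.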

The mark [16] stands for this setting: measured here: cell count channel max response.
The mark [17] stands for this setting: measured here: lipid channel max response.

Inconclusive results are not listed. Calls of active or inactive are those of the source. Unless noted, calls come from the whole dose curve; as a rule, active = well fitted curve in either direction with a large enough effect (not every such curve was filed as active); inconclusive = small, poorly fitted or top-dose-only effect, or another doubt; inactive = flat fitted curve, though single readings scatter. Where only a bound is given, the exact number is not on record here.

3',5'-cyclic-AMP phosphodiesterase 4B (Homo sapiens), sequence (Q07343 whole entry, looked up): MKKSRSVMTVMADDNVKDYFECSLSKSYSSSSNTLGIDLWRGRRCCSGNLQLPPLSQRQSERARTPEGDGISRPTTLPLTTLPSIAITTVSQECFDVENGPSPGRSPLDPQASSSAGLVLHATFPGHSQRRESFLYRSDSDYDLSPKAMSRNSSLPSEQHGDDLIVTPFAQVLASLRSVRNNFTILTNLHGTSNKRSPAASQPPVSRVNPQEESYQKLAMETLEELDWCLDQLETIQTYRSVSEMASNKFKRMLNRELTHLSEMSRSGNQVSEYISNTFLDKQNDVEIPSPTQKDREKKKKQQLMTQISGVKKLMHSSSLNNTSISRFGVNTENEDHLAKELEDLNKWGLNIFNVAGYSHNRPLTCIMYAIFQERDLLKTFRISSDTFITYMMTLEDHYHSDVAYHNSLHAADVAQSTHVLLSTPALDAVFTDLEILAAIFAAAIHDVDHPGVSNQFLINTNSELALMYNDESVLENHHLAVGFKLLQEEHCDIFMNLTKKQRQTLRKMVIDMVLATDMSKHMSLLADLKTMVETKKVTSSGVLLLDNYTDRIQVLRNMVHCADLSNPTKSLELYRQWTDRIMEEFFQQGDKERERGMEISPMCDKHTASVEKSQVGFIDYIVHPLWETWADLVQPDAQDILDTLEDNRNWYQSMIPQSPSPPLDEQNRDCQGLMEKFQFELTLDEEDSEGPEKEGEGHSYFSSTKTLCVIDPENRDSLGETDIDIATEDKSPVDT
Cytochrome P450 3A4 (Homo sapiens), sequence (P08684 whole entry, looked up): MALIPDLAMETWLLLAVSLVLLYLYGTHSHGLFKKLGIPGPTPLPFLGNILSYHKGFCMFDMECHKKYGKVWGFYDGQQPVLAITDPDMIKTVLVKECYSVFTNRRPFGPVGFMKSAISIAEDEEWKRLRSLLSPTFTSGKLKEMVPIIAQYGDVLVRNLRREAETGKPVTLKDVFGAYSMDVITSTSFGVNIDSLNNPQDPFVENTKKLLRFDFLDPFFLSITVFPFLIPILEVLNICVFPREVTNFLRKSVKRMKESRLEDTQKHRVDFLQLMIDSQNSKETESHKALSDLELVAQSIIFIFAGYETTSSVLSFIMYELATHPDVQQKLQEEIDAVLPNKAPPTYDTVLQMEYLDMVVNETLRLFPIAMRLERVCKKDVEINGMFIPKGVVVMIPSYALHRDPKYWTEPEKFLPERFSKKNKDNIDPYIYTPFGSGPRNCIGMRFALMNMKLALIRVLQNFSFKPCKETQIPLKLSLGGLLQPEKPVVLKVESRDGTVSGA
Cytochrome P450 1A2 (Homo sapiens), sequence (P05177 whole entry, looked up): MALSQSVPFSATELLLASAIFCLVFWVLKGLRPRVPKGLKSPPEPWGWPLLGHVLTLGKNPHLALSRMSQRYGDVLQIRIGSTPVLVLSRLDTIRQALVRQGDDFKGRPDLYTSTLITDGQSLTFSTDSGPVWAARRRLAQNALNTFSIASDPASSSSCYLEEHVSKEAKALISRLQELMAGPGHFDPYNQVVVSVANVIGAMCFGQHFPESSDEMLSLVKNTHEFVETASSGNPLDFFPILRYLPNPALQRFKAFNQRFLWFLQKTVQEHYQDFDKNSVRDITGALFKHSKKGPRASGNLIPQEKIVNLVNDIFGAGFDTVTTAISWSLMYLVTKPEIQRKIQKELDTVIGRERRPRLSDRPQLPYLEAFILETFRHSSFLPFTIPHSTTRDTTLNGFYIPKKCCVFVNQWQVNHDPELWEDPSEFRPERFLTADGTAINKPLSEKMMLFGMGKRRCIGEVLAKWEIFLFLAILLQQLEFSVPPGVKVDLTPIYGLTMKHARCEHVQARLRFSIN
Glucocorticoid receptor (Homo sapiens), sequence (P04150 whole entry, looked up, the tested form may be a part): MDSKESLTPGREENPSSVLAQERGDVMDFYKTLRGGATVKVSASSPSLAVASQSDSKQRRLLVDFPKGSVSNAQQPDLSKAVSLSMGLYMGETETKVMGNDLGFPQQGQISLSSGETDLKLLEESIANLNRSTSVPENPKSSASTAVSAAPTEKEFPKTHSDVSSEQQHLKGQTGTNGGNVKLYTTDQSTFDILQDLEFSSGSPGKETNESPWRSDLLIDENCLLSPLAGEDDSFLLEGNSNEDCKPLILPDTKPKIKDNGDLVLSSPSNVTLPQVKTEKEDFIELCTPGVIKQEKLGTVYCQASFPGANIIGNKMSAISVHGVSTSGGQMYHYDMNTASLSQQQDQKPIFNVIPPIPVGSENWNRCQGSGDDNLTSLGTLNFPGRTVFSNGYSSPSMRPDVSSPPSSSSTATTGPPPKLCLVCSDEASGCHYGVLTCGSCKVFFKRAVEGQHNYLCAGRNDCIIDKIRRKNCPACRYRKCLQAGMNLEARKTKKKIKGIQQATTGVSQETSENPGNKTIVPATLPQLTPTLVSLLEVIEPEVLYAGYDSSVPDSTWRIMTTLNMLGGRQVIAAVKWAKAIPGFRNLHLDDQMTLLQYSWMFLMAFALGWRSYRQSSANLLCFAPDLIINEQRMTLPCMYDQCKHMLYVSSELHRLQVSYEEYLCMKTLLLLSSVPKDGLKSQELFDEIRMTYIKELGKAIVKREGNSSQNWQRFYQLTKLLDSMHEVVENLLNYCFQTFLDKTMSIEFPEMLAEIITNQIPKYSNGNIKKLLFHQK
Lysosomal acid glucosylceramidase (Homo sapiens), sequence (P04062 whole entry, looked up): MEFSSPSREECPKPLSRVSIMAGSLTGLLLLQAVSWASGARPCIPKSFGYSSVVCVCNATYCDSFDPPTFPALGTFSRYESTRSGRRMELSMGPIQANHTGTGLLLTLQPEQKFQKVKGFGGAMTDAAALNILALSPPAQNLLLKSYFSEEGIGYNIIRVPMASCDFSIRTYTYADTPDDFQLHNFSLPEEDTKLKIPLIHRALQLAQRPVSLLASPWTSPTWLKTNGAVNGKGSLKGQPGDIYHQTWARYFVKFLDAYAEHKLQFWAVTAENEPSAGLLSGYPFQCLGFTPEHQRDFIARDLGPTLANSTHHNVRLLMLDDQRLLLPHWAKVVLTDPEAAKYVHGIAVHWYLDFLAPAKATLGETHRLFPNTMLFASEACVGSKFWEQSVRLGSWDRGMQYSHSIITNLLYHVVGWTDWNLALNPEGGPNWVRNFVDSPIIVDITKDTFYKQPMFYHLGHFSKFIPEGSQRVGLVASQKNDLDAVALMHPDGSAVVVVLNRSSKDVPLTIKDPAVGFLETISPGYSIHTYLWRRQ
Ubiquitin carboxyl-terminal hydrolase 1 (Homo sapiens), sequence (O94782 whole entry, looked up): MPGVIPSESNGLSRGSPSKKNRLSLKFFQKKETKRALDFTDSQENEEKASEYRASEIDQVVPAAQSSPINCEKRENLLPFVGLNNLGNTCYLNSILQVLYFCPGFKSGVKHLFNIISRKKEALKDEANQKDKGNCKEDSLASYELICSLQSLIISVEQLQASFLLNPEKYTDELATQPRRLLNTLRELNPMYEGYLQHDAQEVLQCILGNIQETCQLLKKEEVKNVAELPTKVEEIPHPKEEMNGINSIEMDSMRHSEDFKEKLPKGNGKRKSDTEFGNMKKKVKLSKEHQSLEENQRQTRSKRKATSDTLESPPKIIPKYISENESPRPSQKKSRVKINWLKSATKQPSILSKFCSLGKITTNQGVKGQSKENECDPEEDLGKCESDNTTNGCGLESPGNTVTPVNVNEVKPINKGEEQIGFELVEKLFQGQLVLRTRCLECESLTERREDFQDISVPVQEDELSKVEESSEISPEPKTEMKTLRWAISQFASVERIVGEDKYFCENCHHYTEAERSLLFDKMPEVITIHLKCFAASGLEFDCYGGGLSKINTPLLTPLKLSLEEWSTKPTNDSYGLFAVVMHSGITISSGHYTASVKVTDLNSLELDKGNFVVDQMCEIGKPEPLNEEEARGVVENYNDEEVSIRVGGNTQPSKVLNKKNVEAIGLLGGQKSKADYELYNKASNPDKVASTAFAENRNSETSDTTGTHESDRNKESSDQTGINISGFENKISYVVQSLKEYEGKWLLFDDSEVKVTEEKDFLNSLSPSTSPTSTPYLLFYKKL

Regarding `c1ccc(CN2CCCC3(CCNCC3)C2)cc1`, the Potency in assay [1] is > 20 µM (inactive); in [2], > 11.4 µM (inactive); in assay [6] it was > 46 µM (inactive). In addition, the outcome in assay [3], in assay [5], in [7] and in assay [10] was inactive. The Potency result in [4] and in assay [8] was “inactive” throughout. Further, the activity change, negative = inhibition in assay [9] is 2.49% (inactive). Also, the max response in assay [9] (setting [16]) is 3.6%; in [9] (setting [17]) it was 7.81%.
Consider `Cc1ccccc1-c1cncnc1NCCc1cnc[nH]1`, for which the Potency in assay [1] was > 20 µM (inactive); in assay [2] it was > 11.4 µM (inactive); in assay [4], 5.01 µM (active); in assay [6], > 46 µM (inactive). Besides, the molecule was classed as inactive in assay [3], in assay [5], in [7] and in assay [10]. The activity change, negative = inhibition in assay [11] was -8.8% (inactive); in assay [9] it was 6.91% (inactive). Besides, the Potency result in [8], in [12] and in assay [13] was “inactive” throughout. The max response in assay [9] (setting [16]) was determined as 9.82%; in [9] (setting [17]), 17.7%.
On to `O=C(Nc1ccccc1)N1CC2(CCN(C(=O)Oc3ccccc3)CC2)C1`, for which the Potency in assay [2] is > 11.4 µM (inactive); in assay [4], 20 µM (active); in [6], > 46 µM (inactive); in assay [12], 15.8 µM (active). Besides, the outcome in [3], in assay [5], in assay [7] and in [10] was inactive. Besides, the activity change, negative = inhibition in assay [11] is 23.8% (inactive); in assay [9], 7.64% (inactive). Besides, the Potency entry in [8] and in [14] was “inactive” in each case. For the same molecule, the activation in assay [15] is -6.7% (inactive). The max response is 9.38% in [9] (setting [16]) and 22.2% in assay [9] (setting [17]).
On to `CC(C)CN1CC2(CCN(C(=O)Oc3ccccc3)CC2)C1`, for which the Potency in assay [1] is > 20 µM (inactive); in assay [2] it was > 11.4 µM (inactive); in [6], > 46 µM (inactive). The molecule was classed as inactive in [3], in assay [5], in [7] and in assay [10]. For the same molecule, the Potency entry in assay [4] and in assay [8] was “inactive” throughout. In addition, the figures for the activity change, negative = inhibition in assay [11] and in assay [9] were -14.8% (inactive) and 2.95% (inactive), respectively. In assay [15], the activation is -12.9% (inactive). The max response in assay [9] (setting [16]) was -4.14%; in assay [9] (setting [17]), 1.27%.
Turning to `CS(=O)(=O)N1CCC2(CCCN(Cc3ccncc3)C2)CC1`, the Potency is > 20 µM (inactive) in assay [1], > 11.4 µM (inactive) in assay [2] and > 46 µM (inactive) in [6]. In addition, the molecule was called inactive in assay [3], in assay [5], in assay [7] and in assay [10]. Besides, the values for the activity change, negative = inhibition in assay [11] and in assay [9] were -20.7% (inactive) and 6.09% (inactive), respectively. Moreover, the Potency entry in [8] was “inactive”. The figures for the max response in assay [9] (setting [16]) and in assay [9] (setting [17]) were 15.9% and 25.1%, respectively.
On to `c1cc(CN2CC3(CCNCC3)C2)ccn1`, for which the Potency in assay [1] was > 20 µM (inactive); in assay [2], > 11.4 µM (inactive); in assay [6], > 46 µM (inactive). Besides, the outcome in assay [3], in assay [5], in assay [7] and in assay [10] was inactive. The Potency entry in [4] and in assay [8] was “inactive” each time. Besides, the activity change, negative = inhibition in assay [9] is 2.64% (inactive). Further, the max response in assay [9] (setting [16]) came out at 6.79%; in assay [9] (setting [17]), 9.29%.

(Values after PubChem BioAssay (NCATS).)
